HP1b chromo inh = blocks HP1-beta chromodomain binding to methylated histone tails; AID 540317; P83916; Potency, µM (series often up to 114 µM), inactives show at the top dose activity change, negative = inhibition, actives largely listed as inhibitors; 0.56% of 390,000 active; AlphaScreen HP1-beta / biotin-H3K9me3 peptide binding; also: nearly all actives have a fitted effect of over 70% in size
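Compound inhibition of the preformed complex between 50 nM HP1-beta and 50 nM biotinylated H3K9me3 peptide was read by AlphaScreen. Buffer was PBS pH 7.4 with 0.01% Tween-20. Incubations ran 30 min at room temperature, with 10 ug/mL donor/acceptor beads.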
G9a inh = G9a (human) methyltransferase inhibition; Q96KQ7; G9a H3K9 monomethylation, AlphaScreen, 2 h; Potency, µM (highest dose often 102 µM), for inactives: at the highest dose activity, negative = inhibition, hits mostly inhibitors; 8.8% of 350,000 active; also: % is scaled to controls: 0 for no effect and ±100 for the full control effect; nearly all actives have a fitted effect of over 75% in size
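G9a (20 nM) preincubated 15 min RT with compounds, then 500 nM biotinylated H3K9 peptide and 20 uM SAM added; 2 h RT reaction. Monomethyl-H3K9 product detected by AlphaScreen with anti-H3K9me1 antibody, streptavidin donor and anti-rabbit IgG acceptor beads.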
BAZ2B inh = blocks human BAZ2B; 4.4% of 360,000 active; Q9UIF8; AID 504333; Potency, µM (highest dose often 114 µM), for the others: at the highest dose activity change, negative = inhibition, most hits filed as inhibitors; AlphaScreen BAZ2B-H3K14Ac peptide displacement; also: % is scaled to controls: 0 for no effect and ±100 for the full control effect; nearly all actives have a fitted effect of over 60% in size
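Compounds, titrated to a top concentration of 110 uM, were incubated 30 min at room temperature with preformed BAZ2B/acetyl-K14 H3 peptide complex (50 nM each). Proximity signal was measured by AlphaScreen after 20 min with beads.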
L3MBTL1 inh = blocks human L3MBTL1; AlphaScreen L3MBTL1–H3K9me1 peptide binding; Potency, µM (titrated, usually from 57.1 µM), for the others: at the top dose activity, negative = inhibition, hits mostly inhibitors; 0.66% of 230,000 active; AID 485360; also: % is scaled to controls: 0 for no effect and ±100 for the full control effect; nearly all actives have a fitted effect of over 60% in size
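L3MBTL1 (50 nM) pre-complexed 30 min with biotinylated H3(1-15)K9me1 peptide (75 nM), then compounds added for 30 min at room temperature; AlphaScreen streptavidin donor/nickel chelate acceptor beads (10 ug/mL final) read after 30 min dark incubation.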
GLS inh = glutaminase GLS (human) inhibition. 0.21% of 410,000 active. O94925. Potency, µM (doses to about 45.5 µM), inactives show at the highest dose activity change, negative = inhibition, hits mostly inhibitors. GLS enzymatic activity, qHTS titration. AID 624170; also: % is scaled to controls: 0 for no effect and ±100 for the full control effect
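Coupled fluorescence readout: glutamate oxidase/HRP/Amplex Red detect glutamate formed by hKGA from L-glutamine (1 mM solution added). Buffer 45 mM KH2PO4 pH 8.2, 0.02% Tween-20; reads at t0 and 30 min RT.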
JMJD2A Tudor inh = JMJD2A Tudor domain (human) inhibition; AlphaScreen JMJD2A-Tudor / H3K4me3 peptide binding; 4.4% of 390,000 active; Potency, µM (series often up to 114 µM), inactives show at the top dose activity change, negative = inhibition, most hits filed as inhibitors; O75164; also: % is scaled to controls: 0 for no effect and ±100 for the full control effect; nearly all actives have a fitted effect of over 50% in size
* marks the source's active call; other numbers are inactive results; ? = inconclusive; · = no result given; [ ] = remark or other dose. Hits are enriched below; roughly 10% of the tested compounds scored in any of these assays. Calls follow the shape of the dose curve; as a rule, active = well fitted curve in the direction sought with a large enough effect; inconclusive = small, poorly fitted or top-dose-only effect, or another doubt; inactive = no such curve, though single readings can be large; an effect the other way counts as inactive or inconclusive. Potency is read from the fitted curve at half-maximal effect.

SMILES | HP1b chromo inh | G9a inh | BAZ2B inh | L3MBTL1 inh | GLS inh | JMJD2A Tudor inh
COc1ccccc1CNC(=O)CCNS(=O)(=O)c1ccc2c(c1)CCCC(=O)N2 | 20.4% | -12.0%[59 µM] | 11.5%[57.1 µM] | · | -2.1% | -3.6%
CCOC(=O)C1=C(C)OC(N)=C(C#N)C1c1cccs1 (stereo not given) | 30.8% | -46.9% | -16.4% | · | -1.1% | -3.8%[57.1 µM]
COc1ccc2[nH]c(=O)c(CN(c3ccccc3)S(=O)(=O)c3ccccc3)cc2c1 | 26.6% | 12.1% | -14.5% | · | -6.9% | -8.3%
O=[N+]([O-])c1cc(-c2nc(-c3ccccc3)no2)ccc1NCc1cccnc1 | 11.5% | -25.9%[59 µM] | ? | · | 4.3% | -27.8%
Cc1ncc[nH]1 | 22.5% | -3.7%[0.501 µM] | -7.3% | -7.5% | ? | 5.5%
O=[N+]([O-])c1cccc(-c2ccc(C(=S)N3CCOCC3)o2)c1 | ? | · | 28.2µM* | -20.0% | 1.4% | 44.7µM*
Cc1ccc(Cl)cc1Nc1nc(-c2sc(NC(=O)C(C)(C)C)nc2C)cs1 | 12.8% | ? | 56.2µM* | 0.0% | -0.2% | ?
CCOC(=O)C1CCCN(Cc2ccccc2C)C1 (stereo not given) | ? | 2.51µM* | 70.8µM* | · | 0.6% | 5.01µM*
COCCN(C(=O)CCc1ccc(OC)cc1)c1nnc(-c2ccncc2)s1 | 41.9% | ? | -16.5% | 5.0% | -7.6% | -22.1%
CCOC(=O)c1noc2ncn(CC(=O)Nc3ccccc3OC)c(=O)c12 | 10.2%[57 µM] | 9.4%[59 µM] | -26.9% | · | -11.3% | -17.3%
CC1=NOC(=O)/C1=C/c1ccc(O)cc1 | 41.3% | 50.1µM* | 50.1µM* | 1.5% | -14.9% | 15.8µM*
Nc1nc(CN2CCN(Cc3ccccc3)CC2)nc(Nc2ccc3c(c2)OCCO3)n1 | 26.7% | -13.0%[12.7 µM] | 20µM* | · | 12.0% | ?
CC(C)CCNC(=O)C1CCN(c2nc3ccccc3o2)CC1 | 29.7% | ? | -25.5% | -1.7% | -0.3% | -12.2%
CCOC(=O)COc1nc(-c2ccco2)cc(-c2ccco2)c1C#N | 21.7% | -30.4%[59 µM] | -22.4% | -5.6% | -15.9% | 35.6%
CC(=O)c1ccc(OCC(=O)Nc2ccc(N3CCCCC3)cc2)cc1 | ? | -17.2%[12.7 µM] | 44.7µM* | -18.7% | 21.8% | ?
OC(COc1cccc2ccccc12)CN1CCN(c2ccccc2)CC1 (stereo not given) | -23.5% | 50.1µM* | ? | · | 16.6% | 50.1µM*
Cc1ccc([N+](=O)[O-])c2cccnc12 | 7.0% | · | -13.0% | -0.6% | 5.9% | -17.4%
C=CCc1ccccc1OCC(O)CN1CCN(c2ccccc2)CC1 (stereo not given) | -13.0% | ? | 50.1µM* | · | -2.4% | ?
CCCOc1ccc(N2C(=O)CC(SCCN)C2=O)cc1 (stereo not given) | 26.4% | 3.55µM* | -5.6% | 6.1% | 1.0% | -6.3%
Cc1nc2nc(SCC(=O)NC(C)c3ccccc3)nn2c(C)c1Cc1c(F)cccc1Cl (stereo not given) | 27.5% | -3.9%[59 µM] | -2.7% | · | 2.0% | -19.5%
COc1ccccc1Nc1nc(N)nc(CN2CCCCCC2)n1 | 15.5% | ? | 12.6µM* | ? | 9.9% | -16.8%[11.4 µM]
CN(C)C(=O)CSc1ccc(S(=O)(=O)N2CCCC2)cn1 | 26.0% | 56.2µM* | -3.2% | -0.6% | 0.8% | -2.8%
CCN(CC)S(=O)(=O)c1cccc(NC(=O)C2SC(=Nc3ccc(C)cc3C)C(C(=O)NCC3CCCO3)=C2N)c1 (stereo not given) | 21.7% | 17.8%[12.7 µM] | -32.4% | · | -9.2% | -33.1%
COc1ccc(CN2CCN(S(=O)(=O)c3ccccc3)CC2)c(OC)c1OC | ? | · | · | · | 4.1% | 22.4µM*
COc1ccccc1NC(=O)Cn1c(O)c(N=NC(=O)c2ccccc2O)c2ccccc21 | 17.3% | 44.7µM* | 56.2µM* | 2.8% | -1.7% | -34.7%
CCOC(=O)C1Nc2ccccc2C2C(O)C(O)CC12 (stereo not given) | -13.7% | · | · | · | -8.8% | 50.1µM*
Cc1cc(-c2ccc(S(=O)(=O)Nc3ccc(Br)c(C)c3)s2)on1 | 28.2% | -1.8%[59 µM] | 4.8% | · | 3.5% | 3.6%
O=C(O)c1cc(-c2ccccc2)c(N2CCOCC2)s1 | 62.6% | 79.4µM* | -3.8% | · | 34.0% | -13.6%
CSc1nnc(-c2ccccc2)o1 | 23.1% | 21.0%[59 µM] | · | 6.2% | 7.0% | 1.9%

Screening results: PubChem, National Center for Advancing Translational Sciences (NCATS)
